From PubChem BioAssay
Sampled rows, rich in hits. Any-hit rate of the full collection: about 4.1%.
DAX1 inh-1 = DAX1 (NR0B1) inhibitors on StAR promoter, primary screen, cell-based, luminescence, SF-1 (NR5A1), full-length DAX-1; HEK293T StAR-luciferase reporter, SF-1/DAX-1 repression relief; inhibition, % at 6.8 µM; actives 1.1% (n = 370,000); AID 652010, 2013;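 active = inhibition above the mean over all tested compounds plus 3 SD, cut at about 3.6% in these data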;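 also: 0% = DAX-1 cells with DMSO and 100% = cells lacking DAX-1 with DMSO; higher inhibition means more luminescence from relief of DAX-1 repression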
hcDAF12 agonist = H. contortus DAF-12 nuclear receptor activators, primary screen, cell-based, luminescence, HEK293, lit1-tk-luc reporter | HEK293 hcDAF-12 lit1-tk-luc reporter; 0% DMSO, 100% Δ7-dafachronic acid | activation, % at 6.8 µM | actives 1.4% (n = 370,000);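 active = activation above the mean of all tested compounds plus 3 SD, cut at about 5.5% in these data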;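 also: 100% = response to 3 µM Δ7-dafachronic acid high control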
hgDAF-12 ag = H. glycines DAF-12 receptor agonists, primary screen, cell-based, luminescence, HEK293, GAL4 fusion, UAS-luciferase. Nuclear hormone receptor DAF-12 (Heterodera glycines), GAL4 fusion. HEK293 GAL4-hgDAF12 UAS-luciferase reporter, agonist luminescence; normalized to butyrate control. activation, % at 6.8 µM. actives 1.8% (n = 370,000). AID 687014, 2013;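 active = activation above a cutoff set at the mean of all screened compounds plus 3 SD, cut at about 10% in these data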;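 also: 0% = DMSO wells and 100% = sodium butyrate wells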
DAX1 inh-2 = DAX1 (NR0B1) inhibitors, primary screen, cell-based, HEK293, Gal4-DAX1, luciferase luminescence; inhibition, % at 6.75 µM; HEK293 Gal4-DAX1 luciferase reporter; actives 0.99% (n = 340,000); AID 504766, 2011;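 active = inhibition above the mean over all tested compounds plus 3 SD, cut at about 4.2% in these data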;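 also: 0% = DAX1-transfected cells with DMSO and 100% = empty-vector control cells with DMSO; inhibition shows as a rise in luminescence from relieved DAX1 repression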
Target sequence (P51843 207-470 limits assumed): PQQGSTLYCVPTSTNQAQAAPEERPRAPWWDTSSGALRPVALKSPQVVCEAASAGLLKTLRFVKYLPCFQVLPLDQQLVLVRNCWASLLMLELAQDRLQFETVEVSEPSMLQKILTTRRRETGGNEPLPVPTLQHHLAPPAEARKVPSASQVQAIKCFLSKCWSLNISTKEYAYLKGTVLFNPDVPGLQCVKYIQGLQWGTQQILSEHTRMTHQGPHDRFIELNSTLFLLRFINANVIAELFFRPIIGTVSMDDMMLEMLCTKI
ssDAF-12 act = S. stercoralis DAF-12 nuclear receptor activators, primary screen, cell-based, luminescence, HEK293, GRIP1 co-expression, lit1-tk-luc. activation, % at 6.8 µM. HEK293 ssDAF-12/GRIP1 lit1-tk-luc reporter; % of 3 µM dafachronic acid response. Nuclear hormone receptor DAF-12 (Strongyloides stercoralis). actives 1% (n = 370,000);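 active = activation above the mean over all tested compounds plus 3 SD, cut at about 0.9% in these data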;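 also: 0% = DMSO-only wells and 100% = 3 µM delta7-dafachronic acid wells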
DAX1 conf = DAX1 (NR0B1) inhibitors relieving SF-1 repression, confirmation, cell-based, luminescence, HEK293T, full-length DAX-1, SF-1 activated StAR promoter; shares compounds with DAX1 inh-1; inhibition, % at 6.8 µM; AID 652134, 2013; HEK293T StAR-promoter luciferase reporter, SF-1/DAX-1 repression; actives 87% (n = 2,400);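 active = inhibition above the average of every tested compound plus 3 SD, cut at about 3.8% in these data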;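 also: 0% = DAX-1 cells with DMSO and 100% = no DAX-1 control cells with DMSO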
SF1 mutant ctr = StAR reporter signal changes without DAX1, counter-screen for DAX1 inhibitor project, cell-based, luminescence, AF-2 mutant SF-1, transactivation; shares compounds with DAX1 inh-1; HEK293 StAR-luciferase, SF-1 AF2 mutant; inhibition, % at 6.8 µM; actives 78% (n = 2,400); AID 652136, 2013;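 active = inhibition above the mean of all tested compounds plus 3 SD, cut at about 3% in these data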;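 also: 0% = DAX-1 transfected cells with DMSO and 100% = cells without DAX-1 with DMSO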
LXRb hcDAF ctr = LXR agonists, Gal4 luciferase reporter, confirmation, counter-screen for hcDAF-12 agonist project, cell-based, luminescence, HEK293, H. contortus campaign. shares compounds with hcDAF12 agonist. HEK293 Gal4-LXR tk-luc reporter, 24 h; normalized: DMSO 0%, positive control 100%. activation, % at 6.8 µM. 3,400 tested, under 10 active. AID 743027, 2013;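 active = mean percent activation of the reporter above a cutoff set as the average over tested compounds plus their standard deviation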
hcDAF12 ag = H. contortus DAF-12 receptor agonists, confirmation, cell-based, luminescence, HEK293, lit1-tk-luc, triplicate | shares compounds with hcDAF12 agonist | HEK293 hcDAF-12 lit1-tk-luc reporter; % of Δ7-dafachronic acid response | activation, % at 6.8 µM | actives 61% (n = 3,400);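 active = mean activation across triplicate tests above the threshold derived from the earlier primary screen, cut at about 5.5% in these data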;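 also: 0% = DMSO only wells and 100% = 3 µM Δ7-dafachronic acid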
hgDAF12 conf = H. glycines DAF-12 receptor agonists, confirmation, cell-based, luminescence, HEK293, GAL4-LBD fusion. shares compounds with hgDAF-12 ag. HEK293 GAL4-hgDAF12 luciferase reporter, agonist mode; percent of butyrate response. activation, % at 6.8 µM. actives 80% (n = 3,300);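 active = mean activation over triplicate wells above the hit cutoff derived from the earlier primary screen, cut at about 11% in these data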;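 also: 0% = DMSO low control and 100% = 2 mM sodium butyrate high control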
LXRb DAF12 ctr = LXR agonists, Gal4 luciferase reporter, confirmation, counter-screen for hgDAF-12 agonist project, cell-based, luminescence, HEK293, H. glycines campaign; 3,300 tested, under 10 active; 24 h; AID 743051, 2013; activation, % at 6.8 µM; shares compounds with hgDAF-12 ag;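 active = mean activation of the triplicate above a set limit carried over from the primary screen, none filed active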
* marks the source's active call; other numbers are inactive results; nt = not tested or not shown.

SMILES	DAX1 inh-1	hcDAF12 agonist	hgDAF-12 ag	DAX1 inh-2	ssDAF-12 act	DAX1 conf	SF1 mutant ctr	hgDAF12 conf	LXRb DAF12 ctr	others
O=C(Nc1ccc(Cl)cc1Cl)c1ccc2c(c1)OCCO2	8.7*	7.5*	14*	-1	1	17*	6.7*	17*	1	LXRb hcDAF ctr=2;hcDAF12 ag=6.3*
COc1ccc(/C=C/C(=O)c2ccc(OC)cc2OC)c(OC)c1	-2	-4	-2	0	-2	nt	nt	nt	nt
CC1CCCCC12NC(=O)N(CC(=O)Nc1cccc(S(=O)(=O)N3CCCCC3)c1)C2=O (configuration not stated)	-1	-1	-7	1	0	nt	nt	nt	nt
Cc1ccc(/C=C(\C#N)C(=O)Nc2ccccn2)o1	11*	3	18*	3	1	10*	7.6*	13*	1
CCOC(=O)c1sc(NC(=O)CSc2ncccn2)nc1C	-1	0	3	0	-1	nt	nt	nt	nt
COc1ccc(NC(=O)N2CCc3ccccc32)cc1	5.1*	9.1*	16*	-1	1.0*	15*	5.8*	18*	1	LXRb hcDAF ctr=1;hcDAF12 ag=7.4*
COc1ccc(CCc2ccc3ccccc3n2)cc1	5.7*	3	14*	2	0	13*	6.8*	12*	1
CC(C)Nc1ncnc2c1cnn2-c1ccccc1	5.4*	4	17*	0	0	7.2*	4.2*	12*	1
Clc1ccccc1N=C1NN=C(c2cccs2)CS1	7.2*	10*	18*	4	1.3*	9.5*	5.3*	16*	1	LXRb hcDAF ctr=1;hcDAF12 ag=9.3*
O=C(N/N=C/c1cccc(F)c1)c1c(O)c2c([nH]c1=O)CCCC2	1	0	3	0	-1	nt	nt	nt	nt
CCC(CO)Nc1ncnc2c1cnn2-c1ccc(OC)cc1 (configuration not stated)	5.1*	3	16*	1	0	8.4*	4.4*	9	1
Cc1ccc(F)cc1C(=O)N1CCCC(c2cc(C(=O)NCc3ccc(F)cc3)no2)C1 (configuration not stated)	-1	-1	-1	nt	-2	nt	nt	nt	nt
O=S(=O)(c1ccc(F)cc1)N1CCC(c2nc3ccccc3o2)CC1	-1	-3	-1	nt	-2	nt	nt	nt	nt
O=C(NNCc1ccccc1)c1ccccn1	7.8*	3	19*	2	0	9.2*	4.7*	14*	1
N/C(=N\OC(=O)c1ccc2ccccc2c1)c1ccccc1Cl	8.8*	4	14*	2	0	1	3.5*	13*	0
O=C1C(=O)N(Cc2ccc(-c3ccc(Cl)nc3)cc2)c2ccc(OC(F)(F)F)cc21	nt	-2	-6	nt	-1	nt	nt	nt	nt
Nc1cc(Br)cc2c1[nH]c(=O)c1ccccc12	0	0	0	1	-1	nt	nt	nt	nt
O=CNc1ccc2c(c1)Cc1cc([N+](=O)[O-])ccc1-2	-4	0	8	-3	-1	nt	nt	nt	nt
NC(=O)c1cc(Cl)ccc1OCC(=O)Nc1ccc2c(c1)OCO2	12*	2	16*	1	0	12*	8.7*	15*	1
C(=N\NC1=Nc2cccc3cccc1c23)/c1ccccc1	6.6*	18*	23*	5.7*	4.5*	13*	9.5*	27*	1	LXRb hcDAF ctr=2;hcDAF12 ag=21*
C(=N\Nc1nc2ccccc2s1)/c1cccs1	7.0*	20*	16*	3	3.3*	18*	12*	24*	1	LXRb hcDAF ctr=2;hcDAF12 ag=17*
CCOc1ccc(/C=N/Nc2ccccn2)cc1OC	6.7*	2	16*	2	0	8.3*	4.4*	13*	0
CC(C)(C)C(=O)Nc1nc(-c2ccccc2)ns1	3	4	6	1	0	nt	nt	nt	nt
Cc1cc(N2CCN(S(C)(=O)=O)C[C@H]2C)ccc1N1CCN(Cc2ccccc2)[C@H](C)C1	-1	-2	0	nt	-1	nt	nt	nt	nt
CCc1ccc(-n2cc(-c3ccc([N+](=O)[O-])cc3)[nH]c2=S)cc1	1	0	5	0	-1	nt	nt	nt	nt
COC(=O)c1cccc(Cn2ccc3ccc(-c4ccc5ccn(C(=O)C6CCC6)c5c4)cc32)c1	-2	0	-3	nt	-1	nt	nt	nt	nt
CCOc1ccc2oc(C(=O)Nc3cc(C)ccn3)c(C)c2c1	13*	3	14*	2	0	11*	5.0*	17*	1
CC1(C(=O)NCc2ccc(C(F)(F)F)cc2)CCN1Cc1ccc(-c2ccccc2)o1 (configuration not stated)	0	-3	-5	nt	-2	nt	nt	nt	nt
CC(=O)Nc1nc(C2COc3ccccc3O2)cs1 (configuration not stated)	5.8*	6.7*	14*	1	0	11*	5.1*	15*	1	LXRb hcDAF ctr=1;hcDAF12 ag=6.1*
CSc1nc2ccc(S(=O)(=O)N3CCCCC3)cc2s1	1	0	1	0	-1	nt	nt	nt	nt
